Assay results as given in the supplement of paper PMC6555819.

These sequences were tested on LXRb:RXRa (NR concentration 270 nM, RXRa partner concentration 90 nM) (assay: PBM binding z-score (relative to random genomic background probes); higher = stronger binding; sequences stand for … in GC…GCGATTGACAGCGTAGAATGAAGG).
Procedure: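 Protein-binding microarray (Agilent 4x180K custom design, double-stranded 60-nt probes: 5' GC cap, 34-nt variable region, 24-nt constant primer region; full probe sequence given). Purified or IVT nuclear receptor:RXRα heterodimers (3:1 NR:RXRα, mostly 270:90 nM) or homodimers were incubated for 1 h in PBS with 2% milk and no ligand, then detected with Alexa488 antibodies. Fluorescence from o1-orientation probes (~5 replicates averaged) was converted to z-scores against 500 random hg19 background probes. Variable regions are seed direct-repeat (DR0–DR5) sites, all their single-nucleotide variants and half-site ablations.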
In the case of CCTACTGGGCCATTCAGAGGGCATTGATCATATG, the PBM binding z-score is reported as -0.224. ACTTAAGGGTCAACGAGGTTATAGCACGCGTATA gave a PBM binding z-score of 5.33. In the case of CCTCGGAGGACAGAAGGTCAAAGCTGTCCGCTTT, the PBM binding z-score is reported as 3.1. CGTACAAGGTCAAAGGTCAGTGAAGAGATGACGG was tested, and the PBM binding z-score was 6.66. TAGCCTAGGTTATGGGCCAGTATACCACGCGAAC was tested, and the PBM binding z-score was 0.13. CGTCAAAGTTCAACTAAGGTTACGTAAAGCACGC showed a PBM binding z-score of 5.4. For CGTCCGAGGTCAAGGTCAGTGAAAGAGACTCGAA, the PBM binding z-score was 5.26. Sequence ACTCGGTGGACAAAGGTCAGAGCTACGCCAGTGA has a PBM binding z-score of 2.99. In the case of AGAATGGGGTTACCAAAGATCAGGGAAACGCTTG, the PBM binding z-score is reported as 5.03. For AATACAGGGTCATCTTAGGCCAGAGTACGCACAG, the PBM binding z-score was 5.12. TATTCAGGGTCAAAGGCCAGAGTACGAATGTCGA showed a PBM binding z-score of 5.77. In the case of CAGCATAGGTCAGGGCCAGTATAGGAGGAACGTT, the PBM binding z-score is reported as 1.98. ATCGAAAGGTCGTGAGGTAAGTATACAGAAAGGC showed a PBM binding z-score of 3.5. Work on CGAACTAGGTCGCCAGGACAGTGAAGAGGTTGGA yielded a PBM binding z-score of -0.222. Sequence CCTACTGGGCCAAAGAGGTCATTGATGCCGATAA has a PBM binding z-score of 3.65. In the case of ATATGTAGGTTATCGGGTCATACAGTTTGCGCAT, the PBM binding z-score is reported as 3. With CGTCCAAGGTCAAGGTCAATGAAAGAGACTCGAA the PBM binding z-score was 4.94. Sequence TGTCAAAGTTCAAAGGTGACGTAAGTATCCACAC has a PBM binding z-score of 5.06. TAGCCTAGGTCATGCGGGACAGTATAGTGTCGGC was tested, and the PBM binding z-score was 1.88. Sequence GCTTACGGGTCCAAGGTTATAGCATGAATAGAAT has a PBM binding z-score of 0.855. Sequence CGAACTAGGTCTAAGGACAGTGAAAGGCGACGTA has a PBM binding z-score of -0.844. GTTACAGGGTCAAGGCCAGAGTACGCGTATTGAT was tested, and the PBM binding z-score was 3.64. Work on CCTTACGGGTCACGAGGTTGTAGCACGACGAGCG yielded a PBM binding z-score of 3.44. In the case of CAAACTAGGTCACAAAAGGTCAAAGTCGAATGAC, the PBM binding z-score is reported as 7.76. In the case of TAGCCTAGGTCATTCAGGGGCAAGTATAGAAAGC, the PBM binding z-score is reported as 4.97. With CCTTACGGGTCACTCCAGGTTATATCATCGGAGT the PBM binding z-score was 5.38. GATATAGGGTCAGCTAGAGGCCAGAGTATGGAAA showed a PBM binding z-score of 2.77. Work on CAAACTAGGTCACAGTGGTCAAAGTCCGTGCGTA yielded a PBM binding z-score of 2.4. CCTACTGGGCCACGAAAGGCCATTGATTCAGTGA showed a PBM binding z-score of -0.37. For TCTCGGAGGACACAAAGGTCAGAGCTTTCCAGAG, the PBM binding z-score was 3.15. Sequence AGTCAAAGTTCATCTAGGTAACATAAGATATGCT has a PBM binding z-score of 3.93. CCTACTGGGCCAAAAAGTTCATTGATGCCGATAA gave a PBM binding z-score of 1.09. With AGTCAAAGTTCAGGACGACGTAACGTAAAGCACG the PBM binding z-score was 1.67. ATCGAAAGGTCGAAGGTGAGCATACCCACCCGAA gave a PBM binding z-score of 2.79. TCTTGTAGGTCAATAGAGGTTAAGAAAGTGCGCT was tested, and the PBM binding z-score was 5.11. CGTCCAAAGTCAAAGGTCAGTGAAGAGATGACGG was tested, and the PBM binding z-score was 3.44. In the case of CCTAGTTGGTCAAGGTCACACCCGCTATAGGTAC, the PBM binding z-score is reported as 3.5. Sequence AGAATGAGGTTACTAAAGATCAGGGAAACGCTTG has a PBM binding z-score of 5.45. TAGCCTAGGTCATGCGGGCCAATATAGTGTCGGC gave a PBM binding z-score of 1.9. CGAACTAGGTCAAGGCCAGTGAATCTCCGCACGC was tested, and the PBM binding z-score was 1.44.
